Nrf2 block – Nrf2 qHTS screen for inhibitors; A549 ARE-Fluc reporter, luciferase luminescence, 18-24 h; Potency, µM (top dose mostly 46 µM), hits mostly inhibitors; 360,000 compounds, 2.1% hits; AID 504444, 2011; also: nearly all actives have a fitted effect of over 60% in size
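Nrf2 activity is the BugLite luminescence, read 15 min after reagent at room temperature, following CellTiter-Fluor cytotoxicity readout (30 min, 37C). Compound titrations were applied for 18-24 h to 5000 A549 ARE_Fluc cells/well in 5% FBS OPTI-MEM.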
Nrf2 activator – qHTS of Nrf2 Activators | AREc32 ARE-luciferase reporter (MCF7-derived line), luminescence, 24 h | Potency, µM (series often up to 46.1 µM), most hits filed as activators | 410,000 compounds, 0.31% hits | AID 624171, 2012; also: nearly all actives have a fitted effect of over 65% in size
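AREc32 cells carrying an ARE-driven firefly luciferase, 1000 cells/well in OPTI-MEM with 5% FBS, dosed after overnight attachment and incubated 24 hr at 37 deg C. Steady-Glo luminescence read after 30 min at RT.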
ClpP mod – qHTS Assay for Activators of ClpP. 340,000 compounds, 1.9% hits. Potency, µM (doses to about 57.5 µM). AID 651965, 2013. purified B. subtilis ClpP, FRET peptide cleavage, 20 min; active = well fitted falling curve with a large enough effect; inconclusive = small, poorly fitted or top-dose-only effect; inactive = no such curve, though single readings can be large or run the other way; also: the source files actives as falling curves though it sought activators and does not explain the sign; nearly all actives have a fitted effect of over 65% in size
Target sequence (P80244 whole entry, looked up): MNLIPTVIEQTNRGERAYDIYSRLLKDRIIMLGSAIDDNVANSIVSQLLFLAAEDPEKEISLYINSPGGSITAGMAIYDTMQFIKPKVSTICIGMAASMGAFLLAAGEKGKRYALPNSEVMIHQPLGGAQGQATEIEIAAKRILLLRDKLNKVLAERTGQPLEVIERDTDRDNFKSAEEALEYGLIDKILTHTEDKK
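FRET quenching reversal measured ClpP activation: 10 microg/mL B. subtilis ClpP at pH 8 with the FRET-FV decapeptide, read at 430 nm after 320 nm excitation. The 20-min minus 0-min signal was scaled between DMSO/no-enzyme wells and ADEP (5.8 microM final).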
A549 tox – Nrf2 qHTS screen for inhibitors: counterscreen for cytotoxicity; Potency, µM (doses to about 46 µM), hits mostly inhibitors; 390,000 compounds, 0.16% hits; AID 504648, 2011; A549 ARE-Fluc cells, CellTiter-Fluor viability, 18-24 h
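A549 ARE_Fluc cells in 5% FBS OPTI-MEM were exposed to compounds in concentration-response for 18-24 h at 37 deg C. Viability was read by CellTiter-Fluor fluorescence (Ex 405/Em 525) after 30 min, before the luciferase read.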
p53 reactivator – qHTS assay for re-activators of p53 using a Luc reporter. H1299 p53-A138V BP100-luciferase reporter, luminescence, 24 h. AID 504706, 2011. 320,000 compounds, 0.063% hits. Potency, µM (doses to about 92.2 µM), actives largely listed as activators; also: nearly all actives have a fitted effect of over 45% in size
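H1299 (p53-null), stable ts p53-A138V + BP100-Luc; 1000 cells/well, Opti-MEM/10% FBS; cpd 4 pt, 1:5; 24 h, 37 deg C, 5% CO2; detection reagent 10 min RT; luminescence.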
miR-21 act – qHTS Assay for Modulators of miRNAs and/orActivators of miR-21; HeLa miR-21 FLuc reporter, luciferase, 48 h; Potency, µM (highest dose often 38.3 µM), usual class: activators; 340,000 tested, under 10 active; AID 2288, 2010;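 also: miR-21 action dims this reporter so a rising signal means less miR-21 action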
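HeLa cells stably expressing CMV-driven firefly luciferase with a downstream miR-21 binding sequence, endogenously expressing miR-21, were treated with titrations (up to about 40uM final) for 48 hours at 37 degree Celsius. Luciferase luminescence was read after lysis.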
A number is an active result; i = inactive; ? = inconclusive; nt = no result given. An excerpt weighted towards active compounds, which were near 3.7% of everything screened. Unless noted, calls follow the shape of the dose curve; as a rule, active = well fitted curve in the direction sought with a large enough effect; inconclusive = small, poorly fitted or top-dose-only effect, or another doubt; inactive = no such curve, though single readings can be large; an effect the other way counts as inactive or inconclusive.

SMILES | Nrf2 block | Nrf2 activator | ClpP mod | A549 tox | p53 reactivator | miR-21 act
COc1cc2c(cc1NC(=O)c1ccc3c(c1)OCO3)oc1ccccc12 | ? | i | 32µM | i | i | i
Cc1sc2c(c1C)CN(C(C)(C)C)CN2C(=O)c1ccccc1 | ? | 11µM | i | i | ? | i
O=C(N/N=C/c1cccnc1)c1ccc([N+](=O)[O-])cc1 | i | i | i | i | i | i
Cc1nc2ccc(S(=O)(=O)N(CC(=O)Nc3ccc(Cl)cc3)Cc3ccccc3)cc2s1 | i | i | i | i | nt | i
COc1ccc(CC(=O)Nc2nc(-c3cc(OC)ccc3OC)cs2)cc1 | 12µM | i | nt | i | i | i
Cc1ccc(CNC(=O)COC(=O)c2ccccc2OCC(=O)Nc2ccc(Br)cc2)cc1 | nt | nt | i | nt | nt | nt
CCOC(=O)c1c(C)[nH]c(C(=O)OCC(=O)Nc2ccc(Cl)cn2)c1C | i | i | ? | i | i | nt
CCOc1ccc2c(c1)C(C)=CC(C)(C)N2C(=O)Nc1ccccc1 | i | i | 28µM | i | i | i
CC(C)(C)OC(=O)NCc1ccc(CNC(=O)c2[nH]cnc2C(=O)N[C@@H](Cc2ccccc2)C(=O)OC(C)(C)C)cc1 | 23µM | i | i | i | i | i
O=C(c1cccc(F)c1)N1CCCN(C(=O)c2cccc(F)c2)CC1 | ? | i | i | i | i | i
CCN(CC)c1ccc(/C=N/OC(C)C(=O)Nc2ccc(C)cc2)cc1 (stereo not given) | ? | i | 28µM | i | ? | i
N#Cc1nc(-c2ccc(Cl)cc2)oc1NCc1cccc2c1OCO2 | nt | i | 11µM | i | nt | i
CC(C)Nc1nc(C#N)nc(Nc2ccccc2)n1 | i | nt | nt | i | nt | nt
CC(=O)c1c(C)n(-c2cccc(C)c2)c2ccc(OC(=O)COc3ccccc3)cc12 | i | i | i | i | nt | i
COc1ccc(-c2nc(CSCC(=O)NC3CCCc4ccccc43)c(C)o2)cc1OC (stereo not given) | ? | i | 28µM | i | i | i
O=C(/C=C/Nc1ccc(F)cc1)c1cccs1 | ? | 6.3µM | i | i | nt | nt
COc1cccc(-c2ccc(C#N)c(OC(=O)c3ccc(Cl)cc3)n2)c1 | i | i | i | i | i | i
CCOc1cc(Cl)c(S(=O)(=O)NCCCn2ccnc2)cc1Cl | 16µM | i | i | i | nt | i
O=CC(=O)c1ccc(F)cc1 | nt | nt | i | nt | nt | nt
CCc1[nH]c(=O)c(C#N)c2c1COC(C)(C)C2 | nt | i | 25µM | i | i | i
CC1(C)CC(=O)c2sc(NC(=O)c3cccs3)nc2C1 | 15µM | i | i | i | ? | i
FC(F)(F)c1cccc(CNc2ncccc2-c2nc3cc(Cl)ccc3o2)c1 | i | i | 32µM | i | i | i
Cc1ccc(OCC(=O)N/N=C\c2ccc(C)o2)c([N+](=O)[O-])c1 | i | i | nt | i | i | i
N#Cc1nc(Nc2ccc(F)cc2)nc(NC2CCCC2)n1 | i | nt | nt | i | nt | nt
COc1ccc(NC(=O)N2CCN(C(=O)C(Cc3ccc(F)cc3)NC(C)=O)CC2)cc1 (stereo not given) | i | i | 32µM | i | i | i
SMILES | Nrf2 block | Nrf2 activator | ClpP mod | A549 tox | p53 reactivator | miR-21 act
COc1ccc(S(=O)(=O)c2ccc(OC)c(OC)c2)cc1OC | nt | i | 32µM | i | i | i
COc1cccc(N2CCN(C(=O)Cn3ncc4c3-c3ccccc3OC4)CC2)c1 | i | i | i | i | nt | i
CCOC(=O)c1ccc(NC(=O)C(Cc2ccccc2)NS(=O)(=O)c2ccc(Br)s2)cc1 (stereo not given) | i | i | i | i | nt | i
Cc1ccc(CN(C(=O)COc2cccc(Cl)c2)c2ccccn2)o1 | i | i | i | i | nt | i
Cc1ccc(-c2nn3c(C)nnc3s2)cc1NC(=O)c1ccc(-c2cccc(Cl)c2)o1 | 15µM | i | i | i | i | i
COc1ccc(NS(=O)(=O)c2ccc3c(c2)Cc2ccccc2-3)cn1 | 16.4µM | i | i | i | i | i
CCN(CC)/C(Sc1ccccc1)=C(\C(Cl)=C(Cl)Cl)[N+](=O)[O-] | i | i | nt | i | i | i
COc1ccc(NC(=O)N2c3ccc(OC)cc3C(C)=CC2(C)C)cc1 | i | ? | i | ? | i | i
COC(=O)Cn1ncc2c3ccccc3n(C)c2c1=O | i | i | 14µM | i | ? | i
Cc1ccccc1CN1C(=O)C2(c3ccccc31)N(c1ccccc1)C(=O)CS2(=O)=O (stereo not given) | ? | i | i | i | nt | i
COc1ccc(-c2nc(C#N)c(N3CCN(c4ccccc4)CC3)o2)cc1 | i | i | i | i | i | i
COC(=O)C1=C(C)NC(C)=C(C(=O)OC)C1c1cn(-c2ccccc2)nc1-c1ccco1 | i | ? | 28µM | nt | i | i
O=C(CC1C(=O)NCCN1Cc1cccc(Oc2ccccc2)c1)NCCc1ccccn1 (stereo not given) | ? | i | nt | i | i | i
O=C(Nc1ccc(C(F)(F)F)cc1)N1CCN(c2ccnc3cc(Cl)ccc23)CC1 | 18µM | i | nt | ? | i | ?
CC1CCCN(C(=O)c2ccc3c(=O)n(Cc4ccc5c(c4)OCO5)c(=S)[nH]c3c2)C1 (stereo not given) | 26µM | i | i | i | ? | i
Cc1ccc(S(=O)(=O)Nc2ccccc2C(=O)Nc2nc(-c3ccc(F)cc3)cs2)cc1 | ? | i | 16µM | ? | i | ?
COc1ccc(CNC(=O)Cn2ncc3c(=O)oc4ccc(C)cc4c32)c(OC)c1 | i | i | i | i | nt | i
O=Cc1ccc(-c2ccccc2C(=O)O)o1 | i | i | nt | i | i | i
CCCS(=O)(=O)N1CCN(c2cc3c(cc2[N+](=O)[O-])n(C)c(=O)n3C)CC1 | 12µM | i | nt | i | i | i
O=C(O)/C=C/c1cc(F)c(S(=O)(=O)N2CCN(S(=O)(=O)c3ccc4c(c3)OCCO4)CC2)cc1F | i | nt | nt | i | nt | nt
Cc1cccc(N2CCN(C(c3cccs3)c3nnnn3C(C)(C)C)CC2)c1C (stereo not given) | i | i | i | i | i | i
Cc1ccc(NC(=O)Nc2ccc3c(c2)N(C)C(=O)c2ccccc2S3)c(C)c1 | i | i | i | i | nt | i
Cc1nc2ccccc2n1/N=C/c1ccc([N+](=O)[O-])o1 | 21µM | i | i | ? | nt | nt

Assay outcomes deposited in PubChem BioAssay by National Center for Advancing Translational Sciences (NCATS).
